According to PubChem BioAssay:
Activity calls are given as the source filed them. Unless noted, how the calls were made is not given here.

What was measured:
[1] = test system: Wnt5a (protein binding on small-molecule microarray); test: small molecules binding Wnt5a protein – biophysical, small-molecule microarray, 635/667 nm fluorescence, primary screen (AID 1142); details: 635 nm fluorescence, higher = more signal;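 further: fluorescence read at 667 nm with signal to noise per printed feature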
[2] = ATP-based viability of Huh7 replicon cells – cell-based, CellTiter-Glo luminescence, basal, 48 h, cytotoxicity control for HCV replication inhibitor project, primary screen (AID 1143); details: higher = more signal, called active from +8 up or from −8 down;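 further: Huh7 hepatoma cells carrying a hepatitis C replication reporter with no stimulus; test concentration not given here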
[3] = Pseudomonas biofilm growth suppression – PAO1 strain, BacTiter-Glo luminescence, LB-PBS, primary screen (AID 1144); details: P. aeruginosa PAO1 biofilm, 12 h, higher = more signal
[4] = basal CRE-LacZ reporter activity in PC12 – cell-based, unstimulated, primary screen (AID 1145); details: no forskolin, luminescence, 4.5 h, higher = more signal, called active from +8 up or from −8 down
[5] = forskolin-driven CRE-LacZ activity in PC12 – cell-based, CRE-LacZ reporter, forskolin-stimulated, primary screen (AID 1146); details: luminescence, 4.5 h, higher = more signal, called active from +8 up or from −8 down;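 further: PC12 cells with 6xCRE LacZ reporter stimulated by forskolin 10 µM; beta-galactosidase reporter signal reflecting CREB driven transcription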
[6] = target: Streptavidin (Streptomyces avidinii) (UniProt P22629); test: compounds binding control protein streptavidin – biophysical, small-molecule microarray, 635/667 nm fluorescence, artefact control for SMM compound annotation, primary screen (AID 1147); details: higher = more signal;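 further: signal reflects streptavidin binding to arrayed compounds as a control protein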
[7] = probe aInhba binding on compound microarray – biochemical, small-molecule microarray, 635/667 nm fluorescence, primary screen (AID 1148); details: higher = more signal;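 further: score merges 667nm spot fluorescence with signal-to-noise for antibody binding to printed compounds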
[8] = target: Torsin-1A (Homo sapiens) (UniProt O14656); test: TOR1A wild-type binding on microarray – cell lysate, small-molecule microarray, lysate, 635/667 nm, primary screen (AID 1149); details: COS7 hTOR1A-WT lysate, 635 nm fluorescence, higher = more signal
[9] = target: Torsin-1A (Homo sapiens) (UniProt O14656); test: torsin A mutant lysate binding on microarrays – cell lysate, small-molecule microarray, COS7 lysate, 635/667 nm fluorescence, primary screen (AID 1150); details: COS7 hTOR1A mutant lysate, 635 nm fluorescence, higher = more signal;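 further: score pools 667 nm emission and signal to noise measuring lysate protein binding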
[10] = test system: Sonic hedgehog protein (Shh); test: Sonic hedgehog microarray binding compounds – biochemical, small-molecule microarray, 635/667 nm fluorescence, primary screen (AID 1151); details: 635 nm fluorescence, higher = more signal;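 further: Shh protein binding to compounds spotted on small-molecule microarray slides; score combines spot fluorescence intensity with signal-to-noise across triplicate slides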
[11] = optical density shifts of acrAB sulA E. coli – strain DRC41, OD650, 48 h, E. coli filamentation inducer project, primary screen (AID 1152); details: higher = more signal, called active from +8 up or from −8 down;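 further: E. coli MC1000 strain DRC41 lacking acrAB efflux pump and sulA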
[12] = probe aLefty1 binding on compound microarray – biochemical, small-molecule microarray, 635/667 nm fluorescence, primary screen (AID 1153); details: higher = more signal;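 further: score merges spot fluorescence with signal-to-noise ratio from the scanned slide images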
[13] = plasmodial surface anion channel blockers, osmotic lysis – cell-based, P. falciparum Indochina, OD700, 1 h, primary screen (AID 1154); details: P. falciparum Indochina infected RBC osmotic lysis, higher = more signal, called active from +8 up or from −8 down
[14] = plasmodial surface anion channel blockers, osmotic lysis – cell-based, P. falciparum Indochina, OD700, 2 h, primary screen (AID 1155);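 further: lysis reports solute entry through the parasite surface anion channel PSAC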; details: P. falciparum Indochina infected erythrocytes, higher = more signal, called active from +8 up or from −8 down
[15] = changes in parasitized red cell lysis, either direction – P. falciparum Indochina, OD700, 3 h, PSAC antagonist project, primary screen (AID 1156); details: P. falciparum-infected erythrocytes, osmotic lysis, higher = more signal, called active from +8 up or from −8 down
[16] = plasmodial surface anion channel blockers, osmotic lysis – cell-based, P. falciparum Indochina, OD700, 18 h, primary screen (AID 1157); details: P. falciparum Indochina infected erythrocytes, osmotic lysis OD700, 18 h; higher = more signal, called active from +8 up or from −8 down
[17] = S6 kinase pathway phospho-S6 level changes – cell-based, A549, cytoblot, luminescence, serum-stimulated, primary screen (AID 1158); details: 5 h, higher = more signal;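 further: serum-stimulated A549 lung adenocarcinoma cells; signal is phosphorylated S6 detected by cytoblot immunostaining with HRP secondary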
[18] = target: NADPH oxidase 2 (Homo sapiens) (UniProt P04839); test: compounds shifting NOX2 Amplex Red fluorescence – cell-based, HEK293-NOX2, PMA-stimulated, NOX inhibitor project, primary screen (AID 1159); details: 45 min, higher = more signal, called active from +8 up or from −8 down; further: test concentration not given here
[19] = target: NADPH oxidase 4 (Homo sapiens) (UniProt Q9NPH5); test: compounds shifting NOX4 Amplex Red fluorescence – cell-based, HEK293-NOX4, tetracycline-induced, NOX inhibitor project, primary screen (AID 1160); details: HEK293-NOX4, Amplex Red H2O2 fluorescence, 45 min; higher = more signal, called active from +8 up or from −8 down
[20] = target: NADPH oxidase 5 (Homo sapiens) (UniProt Q96PH1); test: compounds shifting NOX5 Amplex Red fluorescence – cell-based, HEK293-NOX5, NOX inhibitor project, primary screen (AID 1161); details: HEK293-NOX5, ionomycin, 45 min, higher = more signal
Sequence of NADPH oxidase 5 (Homo sapiens) (Q96PH1 whole entry, looked up): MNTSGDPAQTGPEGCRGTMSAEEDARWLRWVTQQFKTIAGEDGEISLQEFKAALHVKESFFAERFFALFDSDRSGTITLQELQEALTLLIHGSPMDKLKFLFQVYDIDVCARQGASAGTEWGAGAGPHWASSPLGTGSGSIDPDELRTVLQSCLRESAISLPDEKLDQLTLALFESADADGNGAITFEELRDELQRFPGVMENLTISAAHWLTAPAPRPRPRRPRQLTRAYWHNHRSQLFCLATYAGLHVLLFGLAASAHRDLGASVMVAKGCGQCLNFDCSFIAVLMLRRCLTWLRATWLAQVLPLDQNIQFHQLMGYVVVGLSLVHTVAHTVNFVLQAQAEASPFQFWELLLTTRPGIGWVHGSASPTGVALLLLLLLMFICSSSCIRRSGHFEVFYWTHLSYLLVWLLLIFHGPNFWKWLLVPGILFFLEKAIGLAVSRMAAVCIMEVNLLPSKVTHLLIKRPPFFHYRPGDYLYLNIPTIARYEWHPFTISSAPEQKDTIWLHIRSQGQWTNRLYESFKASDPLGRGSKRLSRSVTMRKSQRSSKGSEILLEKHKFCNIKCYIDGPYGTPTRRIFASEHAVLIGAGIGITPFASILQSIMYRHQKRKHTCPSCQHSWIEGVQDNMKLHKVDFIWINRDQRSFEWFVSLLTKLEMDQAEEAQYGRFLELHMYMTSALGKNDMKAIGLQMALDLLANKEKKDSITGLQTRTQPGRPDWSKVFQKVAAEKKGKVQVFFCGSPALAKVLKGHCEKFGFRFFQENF

Sequence of NADPH oxidase 4 (Homo sapiens) (Q9NPH5 whole entry, looked up): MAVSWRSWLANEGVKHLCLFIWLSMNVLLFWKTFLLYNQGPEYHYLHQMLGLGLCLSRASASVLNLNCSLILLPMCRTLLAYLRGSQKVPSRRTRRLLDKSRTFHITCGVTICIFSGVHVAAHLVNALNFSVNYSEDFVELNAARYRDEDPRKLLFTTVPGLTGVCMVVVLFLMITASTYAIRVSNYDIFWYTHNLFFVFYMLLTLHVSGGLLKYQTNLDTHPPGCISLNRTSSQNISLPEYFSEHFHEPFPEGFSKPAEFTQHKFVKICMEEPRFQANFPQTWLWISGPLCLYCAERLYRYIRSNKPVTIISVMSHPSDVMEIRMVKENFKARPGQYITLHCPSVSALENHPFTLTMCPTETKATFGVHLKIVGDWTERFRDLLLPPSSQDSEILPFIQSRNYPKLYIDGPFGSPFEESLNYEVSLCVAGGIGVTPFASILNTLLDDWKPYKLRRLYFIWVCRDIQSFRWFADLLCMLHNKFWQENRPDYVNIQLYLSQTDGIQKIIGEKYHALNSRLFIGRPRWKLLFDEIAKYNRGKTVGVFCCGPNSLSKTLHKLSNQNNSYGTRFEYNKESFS
Sequence of Torsin-1A (Homo sapiens) (O14656 whole entry, looked up): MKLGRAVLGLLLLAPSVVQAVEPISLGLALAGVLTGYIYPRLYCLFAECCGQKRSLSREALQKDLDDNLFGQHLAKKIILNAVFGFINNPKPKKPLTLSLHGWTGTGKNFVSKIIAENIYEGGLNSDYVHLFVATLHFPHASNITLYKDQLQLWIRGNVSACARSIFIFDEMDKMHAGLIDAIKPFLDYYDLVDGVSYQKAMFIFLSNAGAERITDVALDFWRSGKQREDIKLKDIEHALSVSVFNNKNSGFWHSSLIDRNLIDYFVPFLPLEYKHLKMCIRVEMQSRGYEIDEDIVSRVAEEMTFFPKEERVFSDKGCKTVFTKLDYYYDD
Sequence of NADPH oxidase 2 (Homo sapiens) (P04839 whole entry, looked up): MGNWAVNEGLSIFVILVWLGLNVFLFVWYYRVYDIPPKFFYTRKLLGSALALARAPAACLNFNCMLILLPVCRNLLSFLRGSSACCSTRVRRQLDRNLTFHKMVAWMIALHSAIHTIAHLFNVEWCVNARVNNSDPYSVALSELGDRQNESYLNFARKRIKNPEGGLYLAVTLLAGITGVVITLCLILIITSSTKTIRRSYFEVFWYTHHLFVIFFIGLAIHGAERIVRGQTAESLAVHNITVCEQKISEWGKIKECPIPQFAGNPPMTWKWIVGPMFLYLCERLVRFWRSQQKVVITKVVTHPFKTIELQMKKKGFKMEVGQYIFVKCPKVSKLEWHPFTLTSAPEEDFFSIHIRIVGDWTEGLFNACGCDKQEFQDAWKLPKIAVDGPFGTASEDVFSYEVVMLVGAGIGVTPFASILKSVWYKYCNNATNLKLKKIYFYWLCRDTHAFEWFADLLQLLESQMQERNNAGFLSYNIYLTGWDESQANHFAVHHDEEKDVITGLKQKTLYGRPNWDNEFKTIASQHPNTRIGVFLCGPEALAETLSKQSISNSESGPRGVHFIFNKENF
Sequence of Streptavidin (Streptomyces avidinii) (P22629 whole entry, looked up): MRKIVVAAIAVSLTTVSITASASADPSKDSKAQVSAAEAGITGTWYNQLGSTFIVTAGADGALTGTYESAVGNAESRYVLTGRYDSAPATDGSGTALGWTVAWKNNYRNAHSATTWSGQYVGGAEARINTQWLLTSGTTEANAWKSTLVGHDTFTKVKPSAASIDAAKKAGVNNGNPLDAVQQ

SMILES	composite z-score [1]	z-score [2]	z-score [3]	z-score [4]	z-score [5]	composite z-score [6]	composite z-score [7]	composite z-score [8]	composite z-score [9]	composite z-score [10]	z-score [11]	composite z-score [12]	z-score [13]	z-score [14]	z-score [15]	z-score [16]	z-score [17]	z-score [18]	z-score [19]	z-score [20]
COCCOC(=O)N1C(=O)[C@@]2(c3cc(C#CCCO)ccc31)[C@H](c1ccc(OCCO)cc1)N1[C@H](c3ccccc3)[C@H](c3ccccc3)OC(=O)[C@H]1[C@@H]2C(=O)N1CCCCCCC1	0.827	-1.31 (inactive)	0.542 (inactive)	-0.459 (inactive)	2.51 (inactive)	1.79	1.48	0.862	0.726	1.97	-0.453 (inactive)	2.13	1.96 (inactive)	0.877 (inactive)	-0.564 (inactive)	0.115 (inactive)	-0.23	1.5 (inactive)	1.02 (inactive)	1.86
[N-]=[N+]=Nc1ccccc1C[C@@]1(C(=O)NCC(O)CO)N=C(c2ccc(OCCCO)cc2)O[C@@H]1c1ccccc1 (stereo not given in full)	0.674	-3.5 (inactive)	0.557 (inactive)	-0.16 (inactive)	-0.57 (inactive)	1.45	0.0047	0.744	0.944	-0.538	0.445 (inactive)	0.102	26.6 (active)	14.1 (active)	2.05 (inactive)	1.87 (inactive)	0.122	2.51 (inactive)	0.662 (inactive)	-0.946
[N-]=[N+]=Nc1ccccc1[C@@H]1OC(c2ccc(OCCCO)cc2)=N[C@]1(CCS(=O)(=O)c1ccccc1)C(=O)NCC(O)CO (stereo not given in full)	-0.0534	-1.33 (inactive)	-0.27 (inactive)	0.0827 (inactive)	0.0767 (inactive)	1.54	0.0051	1.37	1.61	-0.475	0.401 (inactive)	0.165	28.9 (active)	27.2 (active)	1.08 (inactive)	2.07 (inactive)	-0.158	-3.11 (inactive)	-0.18 (inactive)	-1.16
C=C(CCCC)/C(=C/C[C@H](OC(C)=O)c1cccc(OCCO)c1)c1cnc2ccccc2c1	0.0596	-0.717 (inactive)	0.768 (inactive)	7.36 (inactive)	-0.134 (inactive)	0.247	-0.208	-0.268	-0.348	0.477	0.186 (inactive)	-0.193	23.7 (active)	6.09 (inactive)	1.94 (inactive)	1.34 (inactive)	-0.33	-0.532 (inactive)	-0.294 (inactive)	-1.76
CCCN1C(=O)[C@@]2(c3ccc([N+](=O)[O-])cc3)CC(=O)N(CC34CC5CC(CC(C5)C3)C4)[C@@H]2c2ccc(CO)cc21	-0.347	-0.0818 (inactive)	0.312 (inactive)	0.272 (inactive)	1 (inactive)	-0.192	0.0588	-1.21	0.019	0.102	-0.803 (inactive)	0.334	0.336 (inactive)	0.0149 (inactive)	0.519 (inactive)	-0.312 (inactive)	-0.574	0.658 (inactive)	0.148 (inactive)	0.631
C=CC[C@@]1(C(=O)N(C)C)N=C(c2ccc(OCCCO)cc2)O[C@@H]1c1ccccc1CN=[N+]=[N-]	0.615	-2.89 (inactive)	1.1 (inactive)	0.754 (inactive)	-0.357 (inactive)	1.35	0.143	0.886	1.17	0.38	1.34 (inactive)	0.0513	23.1 (active)	6.73 (inactive)	1.93 (inactive)	1.26 (inactive)	-0.354	1.85 (inactive)	0.736 (inactive)	-1.42
COC(=O)[C@@]1(Cc2ccccc2)[C@H]2c3cc(C(=O)N(C)C)n(CCSC(=N)N)c3C[C@H]2CN1C(=O)c1ccccc1	-0.042	0.0619 (inactive)	-0.367 (inactive)	0.583 (inactive)	0.53 (inactive)	-0.405	0.0444	-0.524	-0.209	-0.564	-0.817 (inactive)	0.138	0.929 (inactive)	0.542 (inactive)	0.746 (inactive)	0.494 (inactive)	-0.0307	0.251 (inactive)	-0.357 (inactive)	-1.01
C=C(COC)/C(=C/C[C@H](OC(C)=O)c1ccccc1OCCO)c1cc(C(=O)OC)ccc1OC	0.0266	-3.38 (inactive)	0.0472 (inactive)	14.7 (active)	0.659 (inactive)	-0.432	-0.0589	-0.035	0.727	1.2	0.311 (inactive)	-0.145	8.11 (active)	1.02 (inactive)	0.454 (inactive)	-0.897 (inactive)	1.52	-0.688 (inactive)	0.0021 (inactive)	-1.97
